# Sfp inh – qHTS Assay for Inhibitors of Bacillus subtilis Sfp phosphopantetheinyl transferase (PPTase) | 4'-phosphopantetheinyl transferase ffp (Bacillus subtilis), Q9F4F7 | Biochemical Sfp PPTase activity, qHTS | AID 1490, 2009 | actives 3.5% (n = 310,000) | Potency, µM, inactives show largest response in the series, negative = inhibition, hits mostly inhibitors;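 further: the enzyme is Sfp with the accession as filed and its product quenches rhodamine fluorescence; 0% = enzyme reaction without inhibitor and -100% = no enzyme wells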
#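 Step 1, compound plus 15 nM Sfp-PPTase, 15 min, room temperature. Step 2, add rhodamine-CoA (5 uM) and BHQ-2-YbbR (12.5 uM). Step 3, read 525/598 nm fluorescence at 0 and 30 min.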
# GRP78 ERSR act – qHTS for Inducers of the Endoplasmic Reticulum Stress Response (ERSR) in Human Glioma: qHTS; Potency, µM, for the others: at the top dose activation, most hits filed as activators; U87-MG GRP78 promoter luciferase reporter, 16 h; actives 0.02% (n = 420,000); further: series mostly up to about 76 µM; % of control where 0% means no effect; nearly all actives have a fitted effect of over 35% in size
#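 Stably transfected U87-MG human glioma cells carrying a GRP78-based luminescent sensor were seeded at 1000 cells/well, pin-dosed with compounds and incubated 16 h. Luciferase reagent was then added, and end-point luminescence was read after 10 min at room temperature.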
# G9a block – qHTS Assay for Inhibitors of Histone Lysine Methyltransferase G9a | Histone-lysine N-methyltransferase EHMT2 (Homo sapiens), Q96KQ7 | G9a H3K9 monomethylation, AlphaScreen, 2 h | Potency, µM (highest dose often 102 µM), inactives show top-dose activity, negative = inhibition, actives largely listed as inhibitors | actives 8.8% (n = 350,000); further: on the % scale 0 is the no-effect control and ±100 the full control effect; nearly all actives have a fitted effect of over 75% in size
#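 G9a (20 nM) was preincubated 15 min with compound, then reacted 2 h at room temperature with 500 nM biotin-H3K9 peptide and 20 µM SAM. Monomethyl-H3K9 detected by AlphaScreen using anti-H3K9me1 antibody.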
# ALOX12 inh – Primary qHTS assay for inhibitors of human arachidonate 12S-lipoxygenase (ALOX12): Round 2 | Polyunsaturated fatty acid lipoxygenase ALOX12 (Homo sapiens), P18054 | purified 12hLO, xylenol orange hydroperoxide absorbance | Potency, µM (highest dose often 108 µM), inactives show at the highest dose activity change, negative = inhibition, hits mostly inhibitors | actives 1.1% (n = 580,000) | AID 1671190, 2021; further: on the % scale 0 is the no-effect control and ±100 the full control effect
# Target sequence (P18054 whole entry, looked up): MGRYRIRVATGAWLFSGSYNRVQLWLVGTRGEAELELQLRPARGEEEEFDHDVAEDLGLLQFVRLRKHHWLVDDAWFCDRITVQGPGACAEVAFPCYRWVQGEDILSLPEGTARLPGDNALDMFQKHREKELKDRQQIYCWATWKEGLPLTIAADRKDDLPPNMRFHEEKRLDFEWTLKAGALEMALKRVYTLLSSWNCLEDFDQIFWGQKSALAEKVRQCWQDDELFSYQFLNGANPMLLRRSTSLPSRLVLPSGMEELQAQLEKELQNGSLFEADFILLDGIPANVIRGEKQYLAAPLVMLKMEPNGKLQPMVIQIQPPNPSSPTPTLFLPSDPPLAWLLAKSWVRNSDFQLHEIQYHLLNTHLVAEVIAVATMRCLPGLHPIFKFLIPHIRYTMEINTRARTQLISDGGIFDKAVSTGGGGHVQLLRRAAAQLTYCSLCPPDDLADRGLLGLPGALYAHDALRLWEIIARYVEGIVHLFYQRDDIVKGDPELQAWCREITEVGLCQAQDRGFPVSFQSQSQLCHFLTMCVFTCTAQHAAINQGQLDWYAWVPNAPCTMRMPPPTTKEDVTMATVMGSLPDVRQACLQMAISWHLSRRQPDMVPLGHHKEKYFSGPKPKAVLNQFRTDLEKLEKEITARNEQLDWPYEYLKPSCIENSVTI
#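 Hydroperoxide product was detected by ferrous iron/xylenol orange as the 573 to 405 nm absorbance ratio. Arachidonic acid at 40 uM (final) was turned over for 30 min at room temperature by 150 nM human 12hLO, pH 7.0 Hepes buffer, after 15 min compound preincubation.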
# VDR inhibitor – Inhibitors of the vitamin D receptor (VDR): qHTS; AID 504847, 2011; Potency, µM, for inactives: max response, negative = inhibition, actives largely listed as inhibitors; VDR-SRC2-3 peptide fluorescence polarization, 2 h; actives 0.93% (n = 400,000); further: on the % scale 0 is the no-effect control and ±100 the full control effect
#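 Two reagent solutions held at 4 deg C in the dark were dispensed, compounds pinned at 23 nl, and the mixture incubated 2 h at room temperature. Read-out: fluorescence polarization of VDR–SRC2-3 peptide binding.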
# * marks the source's active call; other numbers are inactive results; ? = inconclusive; / = no result shown; [ ] = remark or other dose. The full list was thinned out, with hits kept by preference. The call rests on the fitted dose curve; in most records, active means well fitted curve in the direction sought with a large enough effect; inconclusive means small, poorly fitted or top-dose-only effect, or another doubt; inactive means no such curve, though single readings can be large; an effect the other way counts as inactive or inconclusive. Potency means the concentration at half of the fitted maximal effect.
SMILES,Sfp inh,GRP78 ERSR act,G9a block,ALOX12 inh,VDR inhibitor
Cc1n[nH]c(=S)n1/N=C/c1ccc(OCc2ccc(Cl)cc2Cl)cc1,?,3%,11µM*,-12%,12%
NC(=O)CN1CCN(S(=O)(=O)c2ccc(Cl)cc2F)CC1,/,/,/,-1%,/
O=C(O)c1ccc(-n2c(-c3ccc(Br)cc3)n[nH]c2=S)cc1,?,-1%,?,/,-8%
O=C(O)CC1CC(c2ccccc2)=NO1 (centres undefined),/,1%,-4%[59 µM],/,-1%
CCNc1c(NC(=O)Nc2ccc(CC)cc2)c(=O)oc2ccccc12,/,/,/,45µM*,/
Cc1ccc(CN2CCCCCCNC(=O)[C@@H]3CCC[C@@H]32)o1,/,/,/,76%,/
CC(C)(C)CC(C)(C)NC(=O)C1CNC(=O)C1 (centres undefined),/,/,/,14%,/
CCCCc1cc(=O)oc2c(C)c3c(cc12)C=CC1(CCCCC1)O3,/,/,/,9%,/
OCc1ccccc1-c1nc(NCc2ccccc2)nc2ccsc12,/,-2%,/,14µM*,/
COc1cc2nc(CN(C)CC(=O)Nc3ccc(N4CCOCC4)cc3)[nH]c(=O)c2cc1OC,3.5µM*,-3%,-6%[59 µM],0%,-14%
NC(=O)CC(NC(=O)c1ccc(Br)cc1)c1ccc(NC2CCCCC2)c([N+](=O)[O-])c1 (centres undefined),4%,4%,/,7%,-8%
COCCn1c(=S)[nH]c2ncccc2c1=O,-21%,-6%,?,?,7%
O=C(CCC(=O)c1cccs1)OC1CCOC1=O (centres undefined),/,/,/,20%,/
O=C(CC1C(=O)NCCN1Cc1ccccc1C(F)(F)F)NCCN1CCOCC1 (centres undefined),-3%,-3%,45µM*,7%,7%
COc1ccc(C(=O)Nc2ccc3oc(C)nc3c2)c(OC)c1OC,/,/,/,87%,/
O=C(C[n+]1cccc(C(=O)N/N=C/c2ccc(Br)cc2)c1)c1ccccc1,/,2%,1.4µM*,10%,-1%
COc1cc(-c2ccccc2)nc2ccccc12,0%,0%,-20%[59 µM],19%,3%
Nc1nonc1-c1nc2ccccc2n1CC(=O)N/N=C/c1ccc(-c2ccccc2C(=O)O)o1,?,-3%,45µM*,-9%,9%
N#C/C(=C/C1=C(N2CCOCC2)C(=C/c2cccc([N+](=O)[O-])c2)/CC1)C(=O)Nc1ccccc1F,/,17%,/,-1%,0%
O=S(=O)(Cc1ccc(F)cc1)N1CCc2ccccc21,/,/,/,-9%,/
COc1ccc(NS(=O)(=O)c2cc(NC(=O)c3ccccn3)ccc2OC)cc1Br,/,-3%,/,-6%,13%
CCOC(=O)Nc1ccc(NS(=O)(=O)c2ccc(C)cc2Cl)cc1,/,/,/,32µM*,/
CC1(C)Cc2c(c(-c3ccco3)nc3sc4c(NCC5CCCO5)ncnc4c23)CO1 (centres undefined),20µM*,-4%,-19%[59 µM],?,89µM*
O=C(Nc1c(NCc2ccccc2)c2ccccc2oc1=O)c1ccccc1Br,/,/,/,-5%,/
Cc1ccc(S(=O)(=O)N2CCOCC2)cc1NC(=O)COC(=O)CSc1ccc(Br)cc1C,1%,-5%,18µM*,-7%,-12%
SMILES,Sfp inh,GRP78 ERSR act,G9a block,ALOX12 inh,VDR inhibitor
CCc1ccc(CN(Cc2cccnc2)C(=O)/C=C/c2ccc(OC)cc2)cc1,?,0%,50µM*,?,-11%
CC(=O)c1ccc(NC(=O)c2nn(C(C)C)c(=O)c3ccccc23)cc1,/,/,/,0%,/
O=C(COc1coc(CN2CCCc3ccccc32)cc1=O)Nc1ccc([N+](=O)[O-])cc1,/,-1%,11µM*,?,-6%
CCN(Cc1ccccc1)C(=O)CCc1nc(CN2CCN(C(=O)c3ccc([N+](=O)[O-])cc3)CC2)no1,9%,-2%,79µM*,?,5%
CCOC(=O)CON1C(=O)C(=O)N(OCC(=O)OCC)[C@H]2CCCC[C@H]21,12%,4%,?,-18%,-13%
C=CC(=O)N1c2ccccc2Sc2ccc(NC(=O)OCC)cc21,/,?,/,-1%,-24%
COc1ccccc1N(CC(=O)NCc1ccco1)S(=O)(=O)c1ccc(C)cc1,56µM*,-6%,32µM*,4%,-13%
CCN(CC)C(=O)C1CCCN(Cc2ccc3c(c2)OCO3)C1 (centres undefined),-30%,0%,8.9µM*,?,11%
CN1/C(=C\C(=O)COC(=O)c2ccc(O)c(O)c2)C(C)(C)c2ccccc21,?,-6%,?,10µM*,15%
CCNCc1ccc(OCc2cccs2)c(OC)c1,/,/,/,2%,/
CN(C)CCn1c(=N)n(CC(O)c2ccc(Cl)c(Cl)c2)c2ccccc21 (centres undefined),9%,-7%,45µM*,0%,-25%
Cc1nnc(NC(=O)CCN2C(=O)/C(=C\c3ccccc3)SC2=S)s1,-1%,0%,79µM*,-4%,18%
Cc1ccc(CN(C(=O)Cc2coc3ccc(C(C)C)cc23)C2CCS(=O)(=O)C2)cc1 (centres undefined),/,/,/,-19%,/
O=c1c2c(nc3cc(-c4ccccc4)[nH]n13)CCS2,1%,1%,10%,-9%,18%
COc1ccc(NC(=O)C(CCCCNC(=O)OC(C)(C)C)NC(=O)OCc2ccccc2)cc1 (centres undefined),4%,-2%,3.5µM*,?,-8%
CN(C)c1ccc(O)c2c1C[C@H]1C[C@H]3[C@H](N(C)C)C(=O)C(C(N)=O)=C(O)[C@@]3(O)C(=O)C1=C2O,/,-4%,/,?,/
COc1cccc(C2/C(=C(/O)c3ccc4c(c3)CC(C)O4)C(=O)C(=O)N2CCCn2ccnc2)c1 (centres undefined),8%,5%,50µM*,1%,8%
CC(C)Cn1cnc2c1c(=O)n(CC(=O)N1CCc3ccccc31)c(=O)n2Cc1ccccc1,/,/,/,3%,/
COc1ccc(C(=O)N2CCCC(CO)(Cc3ccccc3C)C2)o1 (centres undefined),-10%,-5%,79µM*,-26%,-29%
CCCC(CCC)c1nc2ccncc2[nH]1,-12%,0%,50µM*,-18%,-7%
CCNc1ccc(S(=O)(=O)N(C)C)cc1NCC(=O)Nc1ccccc1Cl,2%,-4%,40µM*,-5%,10%
COc1ccc(CNCc2cccc3[nH]ccc23)cc1,/,/,/,-9%,/
Cc1cccc(C)c1OCC(O)CN1CCN(c2ccccn2)CC1 (centres undefined),17%,-4%,?,-17%,-10%
CC(=O)c1ccc(-c2ccc(C(=O)NCC3CCCO3)o2)cc1 (centres undefined),/,-1%,79µM*,-22%,-7%
C=CCc1cccc2cc(C(=O)N3CCN(c4ccccn4)CC3)c(=O)oc12,-6%,-2%,?,-13%,-1%
CCN(CC)S(=O)(=O)c1ccc2c(c1)nc(SCC(=O)N1CCCCCC1)n2-c1ccc(OC)cc1,6%,1%,-6%[59 µM],0%,-13%

# Screens: PubChem, National Center for Advancing Translational Sciences (NCATS)
